Results published in the supplement of paper PMC9262897, “Low-cost anti-mycobacterial drug discovery using engineered E. coli” (Nature Communications, 2022).
Where a name gives a salt, the structure may show the parent alone. ± gives the standard deviation of the averaged measurements.

Tests used:
Test in all cases: growth (OD600 after 10 h); higher = more growth (less inhibition)
[1] = test system: E. coli TESEC Alr+ wild-type control; conditions: compound 0.1 mM; raw OD600 reference: median of DMSO wells 0.241, cell-free background 0.041
Experimental: (§1)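 TESEC Mtb Alr E. coli, or the Alr+ wild-type control, in 384-well plates with Prestwick library compounds at 0.1 mM and 1% DMSO, across arabinose induction levels of 1E3 to 1E7 nM. Growth is read as OD600 after 10 h at 37 °C in triplicate biological replicates.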

[2] = test system: E. coli TESEC Mtb Alr; conditions: compound 0.1 mM
Experimental: as §1

[3] = test system: E. coli TESEC Mtb Asd; conditions: compound 0.1 mM
Experimental: (§2)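 TESEC E. coli strains in which the native enzyme is deleted and replaced by arabinose-inducible Mtb Asd, DapB, CysH or TrpD, each grown in its selective medium. Strains were screened against the Prestwick library at 0.1 mM and 1% DMSO in 384-well format at low and high arabinose induction. Growth is read as OD600 after 10 h in triplicate.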

[4] = test system: E. coli TESEC Mtb DapB; conditions: compound 0.1 mM
Experimental: as §2

[5] = test system: E. coli TESEC Alr+ wild-type control; conditions: compound 0.1 mM; raw OD600 reference: median of DMSO wells 0.49, cell-free background 0.052
Experimental: (§3)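 TESEC Mtb Alr E. coli (ΔaraC ΔtolC ΔentC Δalr ΔdadX, arabinose-inducible Mtb Alr) or the Alr+ wild-type control strain, grown in defined M9-fructose medium without D-alanine in 96-well plates with Prestwick library compounds at 0.1 mM and 1% DMSO. Low Alr induction is 0.1 µM arabinose and high induction is 10 mM arabinose.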

[6] = test system: E. coli TESEC Mtb Alr; conditions: compound 0.1 mM; remark: listed apart in the source
Experimental: as §3

[7] = arabinose 1000 nM, raw OD600 reference: median of DMSO wells 0.294, cell-free background 0.041
[8] = arabinose 10000 nM, raw OD600 reference: median of DMSO wells 0.264, cell-free background 0.041
[9] = arabinose 100000 nM, raw OD600 reference: median of DMSO wells 0.201, cell-free background 0.041
[10] = arabinose 1000000 nM, raw OD600 reference: median of DMSO wells 0.193, cell-free background 0.041
[11] = arabinose 10000000 nM, raw OD600 reference: median of DMSO wells 0.146, cell-free background 0.041
[12] = arabinose induction (level): High, raw OD600 reference: median of DMSO wells 0.331, cell-free background 0.041
[13] = arabinose induction (level): Low, raw OD600 reference: median of DMSO wells 0.417, cell-free background 0.041
[14] = arabinose induction (level): High, raw OD600 reference: median of DMSO wells […], cell-free background 0.041
[15] = arabinose induction (level): Low, raw OD600 reference: median of DMSO wells 0.227, cell-free background 0.041
[16] = arabinose 100 nM, raw OD600 reference: median of DMSO wells 0.413, cell-free background 0.052
[17] = arabinose 10000000 nM, raw OD600 reference: median of DMSO wells […], cell-free background 0.052

| Compound | growth [1] | growth [2, 7] | growth [2, 8] | growth [2, 9] | growth [2, 10] | growth [2, 11] | growth [3, 12] | growth [3, 13] | growth [4, 14] | growth [4, 15] | growth [5] | growth [6, 16] | growth [6, 17] |
| --- | --- | --- | --- | --- | --- | --- | --- | --- | --- | --- | --- | --- | --- |
| Cn1c(=O)c2c(ncn2CC(O)CO)n(C)c1=O (centres undefined) [Diprophylline] | 0.253 ± 0.0057 | 0.271 ± 0.026 | 0.249 ± 0.013 | 0.197 ± 0.018 | 0.182 ± 0.0025 | 0.138 ± 0.0093 | 0.367 ± 0.021 | 0.452 ± 0.052 | 0.206 ± 0.0061 | 0.24 ± 0.017 | 0.45 ± 0.05 | 0.421 ± 0.0097 | 0.313 ± 0.057 |
| C[C@@H]1C[C@H]2[C@@H]3CCC4=CC(=O)C=C[C@]4(C)[C@@]3(Cl)[C@@H](O)C[C@]2(C)[C@@]1(OC(=O)c1ccco1)C(=O)CCl [Mometasone furoate] | 0.203 ± 0.0057 | 0.259 ± 0.031 | 0.223 ± 0.011 | 0.161 ± 0.0059 | 0.0878 ± 0.0027 | 0.152 ± 0.013 | 0.198 ± 0.049 | 0.329 ± 0.082 | 0.297 ± 0.12 | 0.212 ± 0.06 | 0.498 ± 0.036 | 0.415 ± 0.013 | 0.244 ± 0.0054 |
| CN1[C@@H]2CC[C@H]1C[C@@H](OC(c1ccccc1)c1ccccc1)C2 [Benztropine mesylate] | 0.1702 ± 0.0017 | 0.219 ± 0.0061 | 0.289 ± 0.037 | 0.165 ± 0.0036 | 0.133 ± 0.0073 | 0.166 ± 0.0023 | 0.137 ± 0.018 | 0.253 ± 0.076 | 0.166 ± 0.0063 | 0.201 ± 0.011 | 0.487 ± 0.029 | 0.4104 ± 0.0035 | 0.288 ± 0.0043 |
| COc1ccc2cc([C@@H](C)C(=O)O)ccc2c1 [(R) -Naproxen sodium salt] | 0.263 ± 0.0059 | 0.311 ± 0.018 | 0.275 ± 0.0043 | 0.198 ± 0.0079 | 0.183 ± 0.0045 | 0.141 ± 0.0034 | 0.484 ± 0.02 | 0.341 ± 0.077 | 0.196 ± 0.014 | 0.216 ± 0.052 | 0.448 ± 0.03 | 0.408 ± 0.0092 | 0.317 ± 0.0088 |
| CN(C)C(=N)NC(=N)N [Metformin hydrochloride] | 0.253 ± 0.0099 | 0.281 ± 0.026 | 0.258 ± 0.0057 | 0.238 ± 0.03 | 0.178 ± 0.0068 | 0.145 ± 0.0029 | 0.372 ± 0.032 | 0.404 ± 0.032 | 0.218 ± 0.037 | 0.235 ± 0.043 | 0.447 ± 0.052 | 0.404 ± 0.015 | 0.349 ± 0.032 |
| CCN(CC)CCOc1ccc(C(=C(Cl)c2ccccc2)c2ccccc2)cc1 [Clomiphene citrate (Z,E)] | 0.0417 ± 0.00081 | 0.04167 ± 0.00032 | 0.04553 ± 0.00029 | 0.0433 ± 0.0019 | 0.0493 ± 0.00052 | 0.0428 ± 0.00085 | 0.0496 ± 0.0019 | 0.0482 ± 0.00099 | 0.04853 ± 0.00015 | 0.0475 ± 0.00049 | 0.0537 ± 0.00085 | 0.0696 ± 0.034 | 0.0856 ± 0.015 |
| CC[N+](C)(C)Cc1ccccc1Br [Bretylium tosylate] | 0.253 ± 0.011 | 0.323 ± 0.02 | 0.261 ± 0.0084 | 0.22 ± 0.0026 | 0.1733 ± 0.00021 | 0.1633 ± 0.00072 | 0.484 ± 0.032 | 0.476 ± 0.018 | 0.221 ± 0.025 | 0.241 ± 0.013 | 0.624 ± 0.021 | 0.409 ± 0.015 | 0.324 ± 0.017 |
| COc1ccccc1OCC(O)COC(N)=O (centres undefined) [Methocarbamol] | 0.2535 ± 0.00091 | 0.282 ± 0.0088 | 0.275 ± 0.012 | 0.218 ± 0.018 | 0.187 ± 0.0043 | 0.141 ± 0.006 | 0.292 ± 0.018 | 0.397 ± 0.058 | 0.178 ± 0.012 | 0.183 ± 0.018 | 0.509 ± 0.11 | 0.412 ± 0.0098 | 0.347 ± 0.0072 |
| NC[C@H]1O[C@H](O[C@H]2[C@H](O[C@@H]3O[C@H](CO)[C@@H](O)[C@H]3O)[C@@H](O)[C@H](N)C[C@@H]2N)[C@H](N)[C@@H](O)[C@@H]1O [Ribostamycin sulfate salt] | 0.238 ± 0.011 | 0.286 ± 0.0099 | 0.269 ± 0.0065 | 0.182 ± 0.025 | 0.201 ± 0.015 | 0.138 ± 0.0082 | 0.37 ± 0.013 | 0.458 ± 0.012 | 0.218 ± 0.023 | 0.226 ± 0.016 | 0.549 ± 0.058 | 0.42 ± 0.011 | 0.366 ± 0.012 |
| C[C@]12CC[C@@H]3c4ccc(O)cc4CC[C@H]3[C@@H]1CCC2=O [Estrone] | 0.185 ± 0.0043 | 0.249 ± 0.0084 | 0.23 ± 0.0023 | 0.187 ± 0.0045 | 0.153 ± 0.0041 | 0.129 ± 0.0036 | 0.281 ± 0.031 | 0.36 ± 0.074 | 0.208 ± 0.026 | 0.201 ± 0.022 | 0.511 ± 0.013 | 0.402 ± 0.011 | 0.291 ± 0.0057 |
| Cc1onc(-c2ccccc2)c1-c1ccc(S(N)(=O)=O)cc1 [Valdecoxib] | 0.124 ± 0.0019 | 0.173 ± 0.0027 | 0.216 ± 0.029 | 0.148 ± 0.0053 | 0.0949 ± 0.0023 | 0.122 ± 0.0014 | 0.196 ± 0.038 | 0.245 ± 0.045 | 0.178 ± 0.015 | 0.229 ± 0.022 | 0.388 ± 0.027 | 0.4007 ± 0.0035 | 0.198 ± 0.016 |
| Clc1ccc(C(Cn2ccnc2)OCc2c(Cl)cccc2Cl)c(Cl)c1 (centres undefined) [Isoconazole] | 0.0482 ± 0.00036 | 0.0445 ± 0.0043 | 0.247 ± 0.037 | 0.0465 ± 0.0023 | 0.105 ± 0.12 | 0.0545 ± 0.0038 | 0.152 ± 0.079 | 0.0562 ± 0.006 | 0.0672 ± 0.015 | 0.0666 ± 0.02 | 0.0722 ± 0.023 | 0.0651 ± 0.02 | 0.104 ± 0.075 |
| Cc1ccc(S(=O)(=O)NC(=O)NN2CC3CCCC3C2)cc1 (centres undefined) [Gliclazide] | 0.244 ± 0.012 | 0.309 ± 0.0099 | 0.271 ± 0.0064 | 0.222 ± 0.017 | 0.192 ± 0.0036 | 0.177 ± 0.0042 | 0.298 ± 0.032 | 0.364 ± 0.071 | 0.212 ± 0.011 | 0.28 ± 0.042 | 0.518 ± 0.074 | 0.404 ± 0.02 | 0.372 ± 0.0073 |
